Experimental data as given in PubChem BioAssay AID411 (National Center for Advancing Translational Sciences (NCATS), 2006).
Out of some 72,000 compounds screened, about 1,600 (2.2%) were called active. Where a call stands in place of a potency, no number is given. Only a selection was taken, and actives are over-represented in it overall. Unmarked numbers belong to inactive results. Calls follow the shape of the dose curve; as a rule, active = well fitted inhibition curve with a large enough effect; inconclusive = small, poorly fitted or top-dose-only effect; inactive = flat fitted curve, though single readings scatter.

target: Luciferin 4-monooxygenase (Photinus pyralis) (UniProt P08659); assay: qHTS Assay for Inhibitors of Firefly Luciferase; conditions: purified firefly luciferase, luminescence, 8 min; series mostly up to 57.1 µM; also: nearly all actives have a fitted effect of over 40% in size
Sequence (P08659 whole entry, looked up): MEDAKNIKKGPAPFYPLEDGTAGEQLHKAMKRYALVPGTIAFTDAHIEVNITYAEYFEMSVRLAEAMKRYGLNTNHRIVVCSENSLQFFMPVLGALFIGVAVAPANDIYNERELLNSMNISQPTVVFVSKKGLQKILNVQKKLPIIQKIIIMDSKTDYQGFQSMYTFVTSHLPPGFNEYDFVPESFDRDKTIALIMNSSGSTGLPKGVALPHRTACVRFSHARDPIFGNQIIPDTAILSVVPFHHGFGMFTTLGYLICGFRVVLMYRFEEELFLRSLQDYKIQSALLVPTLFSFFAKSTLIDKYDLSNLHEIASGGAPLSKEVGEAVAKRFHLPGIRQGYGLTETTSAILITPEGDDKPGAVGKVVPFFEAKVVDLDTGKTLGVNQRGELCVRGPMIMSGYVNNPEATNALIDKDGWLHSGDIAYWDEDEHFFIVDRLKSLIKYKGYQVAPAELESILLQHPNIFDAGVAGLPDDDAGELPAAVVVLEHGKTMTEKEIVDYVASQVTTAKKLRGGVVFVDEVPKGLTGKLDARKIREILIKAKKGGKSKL
Protocol: To aid in the interpretation of high-throughput screening (HTS) results derived from luciferase-based assays, we used quantitative HTS, an approach that defines the concentration-response behavior of each library sample, to profile the ATP-dependent luciferase from Photinus pyralis against more than 72 000 samples. Luciferase (PKLight, Cambrex Corporation) was assayed for its ability to generate light using ATP and luciferin as substrates. The ATP concentration in the assay (10 uM) was within the linear range of enzyme activity for the assay conditions used. See following reference for further details: [1] Auld DS, Southall NT, Jadhav A, Johnson RL, Diller DJ, Simeonov A, Austin CP, Inglese J. Characterization of chemical libraries for luciferase inhibitory activity. J Med Chem. 2008 Apr 24;51(8):2372-86. Auld DS, Zhang YQ, Southall NT, Rai G, Landsman M, Maclure J, Langevin D, Thomas CJ, Austin CP, Inglese J. A Basis for Reduced Chemical Library Inhibition of Firefly Luciferase Obtained from Directed Evolution. J. Med. Chem., 2009, 52 (5), pp 1450#1458 [3] Auld DS, Thorne N, Nguyen DT, Inglese J. A specific mechanism for nonspecific activation in reporter-gene assays. ACS Chem Biol. 2008 Aug 15;3(8):463-70. Auld DS, Thorne N, Maguire WF, Inglese J. Mechanism of PTC124 activity in cell-based luciferase assays of nonsense codon suppression. Proc Natl Acad Sci U S A. 2009 Mar 3;106(9):3585-90. Inglese J, Auld DS, Jadhav A, Johnson RL, Simeonov A, Yasgar A, Zheng W, Austin CP. Quantitative high-throughput screening: a titration-based approach that efficiently identifies biological activities in large chemical libraries. Proc Natl Acad Sci U S A. 2006 Aug 1;103(31):11473-8.
Four uL of substrate mix (final concentration, 50 mM imidazole pH 7.2, 50 mM KCl, 7 mM MgCl2, 10 uM ATP, 0.01% Tween 20, 0.05% BSA) was dispensed into white 1536 well plates. Twenty-three nL of compound was delivered by a pin tool and 2 uL of luciferase detector mix (PKLight, Cambrex) was added. Following 8-minute incubation at ambient temperature, luminescence was measured by a ViewLux (Perkin Elmer) at 5 seconds exposure/plate.
Potency is read from the fitted curve at half-maximal effect.

Row | SMILES | Potency | activity change, negative = inhibition
1 | CCOC(=O)c1cc2sccc2n1Cc1ccc(C#N)cc1 | inactive | 
2 | O=C(O)c1ccc(C(=O)O)c2c(C(=O)O)ccc(C(=O)O)c12 |  | -2.88% [at 11.4 µM]
3 | COC(=O)c1ccc(NCC(=O)c2ccccc2)cc1 | 7.94 µM (active) | 
4 | CCOc1ccc(-c2nnn(CC(=O)N3CCN(c4ccc(F)cc4)CC3)n2)cc1OCC | inactive | 
5 | Cn1c(=NC(=O)CSCC(=O)N2CCCCC2)sc2ccccc21 | inactive | 
6 | NS(=O)(=O)c1cc(Cl)c(Cl)c(S(N)(=O)=O)c1 | inactive | 
7 | CCCOC(=O)Nc1ccccc1C(N)=O | inactive | 
8 | O=C(Nc1ncccn1)c1cccs1 | inactive | 
9 | O=C1C(C=NCC2CCCO2)=C(O)c2ccccc21 (stereo unspecified) | 15.8 µM (active) | 
10 | CCOC(=O)N1CCC(NC(=O)c2ccc3nc(N4CCOCC4)sc3c2)CC1 | inactive | 
11 | CCN(CC)C(=O)N1CCN(C(=O)c2ccc(C)cn2)CC1 | inactive | 
12 | COc1ccc(NC(=O)c2cccc(NC(=O)c3ccco3)c2)c(OC)c1 | inactive | 
13 | COc1ccc2c(c1)C=CC1(O2)N(CCO)c2ccccc2C1(C)C (stereo unspecified) | inactive | 
14 | Cc1ccnc(NC(=O)c2ccc(NC(=O)c3ccco3)cc2)c1 | 25.1 µM (active) | 
15 | C=CCn1c(SCc2nnc(-c3ccccc3)o2)nnc1C(O)c1ccccc1 (stereo unspecified) | inactive | 
16 | C/C(=C\C(=O)c1ccccc1)Nc1cccc(O)c1 | 7.94 µM (active) | 
17 | CCOC(=O)NCc1ccc2c(c1)OCO2 | inactive | 
18 | C[N+](C)(C)CCCCCNCC12CC3CC(CC(C3)C1)C2 | inactive | 
19 | CCC(=O)N1c2ccc(S(=O)(=O)CCC(=O)N3CCN(c4ccccc4)CC3)cc2CC1C (stereo unspecified) | inactive | 
20 | COc1ccc2[nH]c3c(=O)n(Cc4ccco4)cnc3c2c1 | inactive | 
21 | Cc1ccc2nc(-c3ccc(SCC(=O)Nc4cc(C)on4)nc3)[nH]c2c1 | 2.51 µM (active) | 
22 | CCOC(=O)c1nc(-c2ccc3c(c2)OCO3)[nH]c1C | 15.8 µM (active) | 

Row | SMILES | Potency | activity change, negative = inhibition
23 | CC(C)CCNC(=O)C(C)N(C(=O)Cn1nnc(-c2ccc(F)cc2)n1)C1CCCC1 (stereo unspecified) | inactive | 
24 | Cc1ccc(-n2ncc3c(N4CCN(c5ccc(F)cc5)CC4)ncnc32)c(C)c1 | inactive | 
25 | CC(=O)c1cccc(NC(=O)c2ccncc2)c1 | inactive | 
26 | CC(C)c1nc(-c2ccccn2)no1 | inactive | 
27 | COc1ccc(CCn2c(NCCCN3CCOCC3)nc3c2c(=O)[nH]c(=O)n3C)cc1 | inactive | 
28 | Cn1c(-c2ccc(C(=O)c3ccccc3)s2)nc2ccccc21 | 2.51 µM (active) | 
29 | O=C(Oc1ccccc1)c1ccc2nccnc2c1 | inactive | 
30 | Cn1c(=NC(=O)CSCC(=O)N2CCOCC2)sc2ccccc21 | inactive | 
31 | O=c1oc2cc(O)ccc2cc1-c1ccc(F)cc1 | inactive | 
32 | O=C(Cn1[nH]c(=O)c2ccccc2c1=O)Nc1cccc(-c2nnc3n2CCCCC3)c1 | inactive | 
33 | CC(=O)N1CSCC1C(=O)O (stereo unspecified) | inactive | 
34 | Cc1nc2cc(S(=O)(=O)C(F)(F)F)ccc2s1 | inactive | 
35 | CC(=O)OCC(=O)[C@@]1(O)CC[C@@H]2[C@H]3CCC4=CC(=O)C=C[C@]4(C)[C@]3(F)[C@@H](O)C[C@@]21C | inactive | 
36 | CN1CCC2(CC1)CCN(S(=O)(=O)c1ccccc1)CC2 |  | 1.62% [at 11.4 µM]
37 | O=C(NCc1cccnc1)c1cn(-c2ccccc2)nc1-c1cccs1 | 10 µM (active) | 
38 | CCc1ccc2oc(-c3ccc(N)cc3)nc2c1 | 2 µM (active) | 
39 | CN(C)/C=C1/C(=O)Nc2ccccc21 | inactive | 
40 | O=C1c2cccnc2C(Nc2ccc(S(=O)(=O)N3CCCCCC3)cc2)N1Cc1ccccc1 (stereo unspecified) | inactive | 
41 | COc1ccc2[nH]c3ccc(OC)cc3c2c1 | 20 µM (active) | 
42 | O=S(=O)(c1ccc(Sc2nnc3ccccn23)nc1)N1CCOCC1 | inactive | 
43 | COc1ccc(-c2cc3ccc(OCc4nn[nH]n4)cc3oc2=O)cc1 | 3.16 µM (active) | 
44 | O=C(Nc1ccccc1C(F)(F)F)c1cc(-c2ccc(O)cc2)on1 | inactive | 

Row | SMILES | Potency | activity change, negative = inhibition
45 | CN1CCN(CC(=O)Nc2sc3c(c2C#N)CCC(C(C)(C)C)C3)CC1 (stereo unspecified) | inactive | 
46 | Cn1cccc1Cc1nnc(SCC(=O)NCc2ccc3c(c2)OCO3)n1CCc1ccccc1 | inactive | 
47 | CCN(CC)C(=O)CCC(=O)Nc1ccc(C(=O)OC)cc1 | inactive | 
48 | ClC(Cl)(Cl)C(N1CCN(c2ccccc2)CC1)N1CCN(c2ccccc2)CC1 |  | 2.2% [at 11.4 µM]
49 | Nc1ccc(-c2nnc(-c3ccc(-c4ccccc4)cc3)o2)cc1 | inactive | 
50 | O=C(CS(=O)(=O)Cc1ccccc1)NCC1CCCO1 (stereo unspecified) | inactive | 
51 | COC(=O)c1ccc(NC(=O)c2ccco2)cc1 | 20 µM (active) | 
52 | CCOC(=O)CCC(=O)OCC(=O)NC(C)C1CC2CCC1C2 (stereo unspecified) | inactive | 
53 | CC(C)(C)NC(=O)c1cc(NC(=O)c2ccco2)cc(NC(=O)c2ccco2)c1 | inactive | 
54 | Cc1ccc(C(=O)N2CCCCCC2)cc1Br | inactive | 
55 | Nc1ncc(-c2cc3ccccc3oc2=O)s1 | 12.6 µM (active) | 
56 | Cc1cc(C)n2nc(C(=O)Oc3ccc4c(c3)OCO4)nc2n1 | inactive | 
57 | Cc1cc(Cl)c(S(=O)(=O)NCC2CCCO2)cc1OCC(N)=O (stereo unspecified) | inactive | 
58 | C=CCn1c(SCn2nnc3ccccc3c2=O)nnc1-c1ccc(Cl)cc1 | inactive | 
59 | O=C(C1CCN(S(=O)(=O)Cc2ccccc2)CC1)N1CCCc2ccccc21 | inactive | 
60 | N#CCCN(CCC#N)c1nnc(-c2ccccc2)s1 | inactive | 
61 | COC(=O)c1sccc1NC(=O)c1csc2c1CCCC2 | inactive | 
62 | COC(=O)[C@@H]1CC[C@H](C)[C@@H](c2ccc(C)cc2)N1C(=O)c1ccc(/C=N\OC[C@@H](O)COCc2ccco2)cc1 |  | -0.535% [at 11.4 µM]
63 | CC(NCCO)C(=O)C12CC3CC(CC(C3)C1)C2 (stereo unspecified) | inactive | 
64 | O=C(c1cccs1)N1CCC(c2nc3ccccc3s2)CC1 | inactive | 
65 | CSc1nnc2c(n1)OC(c1cn(C)c3ccccc13)N(C(C)=O)c1ccccc1-2 (stereo unspecified) | inactive | 
66 | Cc1nn2c3cc(N4CCOCC4)ccc3nc2c2ccccc12 | 2 µM (active) | 

Row | SMILES | Potency | activity change, negative = inhibition
67 | CCCOc1ccc(-c2nc(N)n[nH]2)cc1 | 15.8 µM (active) | 
68 | CC(=NCC1CCCO1)c1c(O)[nH]c(=O)[nH]c1=O (stereo unspecified) | inactive | 
69 | CC(C)=CCC/C(C)=C/CO/N=C1/C[C@@H](O)[C@@H](O)[C@@H]2[C@@H]3C(=O)N(C(C)(C)C)C(=O)[C@H]3CC[C@H]12 |  | 0.109% [at 11.4 µM]
70 | O=C(Oc1cccnc1)c1cc2ccccc2oc1=O | inactive | 
71 | CC(C)Cc1cc(C(=O)Nc2cc(Br)ccc2O)no1 | 12.6 µM (active) | 
72 | CC(C)CNC(=O)c1cc(-c2ccc(Br)cc2)on1 | inactive | 
73 | CCN(C(=O)CSc1ncn[nH]1)c1cccc2ccccc12 | inactive | 
74 | NC(=O)c1ccccc1NC(=O)c1ccccc1F | inactive | 
75 | Cn1c(CNC(=O)C(C)(C)C)nc2ccccc21 | inactive | 
76 | O=C(c1ccc([N+](=O)[O-])cc1)[C@@H](Br)[C@@H](Br)c1ccnc2ccccc12 |  | -0.655% [at 11.4 µM]
77 | c1ccc(COc2nsnc2N2CCOCC2)cc1 | inactive | 
78 | COC(=O)c1cc(NC2c3ccccc3C(=O)N2c2ccc(Cl)cn2)cc(C(=O)OC)c1 (stereo unspecified) | 7.94 µM (active) | 
79 | O=C(c1cc(-c2ccccc2O)on1)N1CCCC1 | inactive | 
80 | CCOc1cc(C)c(Cl)cc1S(=O)(=O)n1nnc2ccccc21 | inactive | 
81 | O=C(c1ccco1)N1CCC2(CC1)CN(c1ncccn1)C2 |  | -0.795% [at 11.4 µM]
82 | Cc1cc(C)c2c(n1)nn1c(N3CCOCC3)cc(C)nc21 | inactive | 
83 | Cc1cc(NC(=O)c2cc(-c3cccs3)on2)nn1Cc1ccc(Cl)cc1 | inactive | 
84 | Cn1c(=O)c(-c2ccccc2)nc2cnc(N3CCNCC3)nc21 |  | -0.109% [at 11.4 µM]
85 | CC(C)(C)c1csc(NC2=NS(=O)(=O)c3ccccc32)n1 | 7.94 µM (active) | 
86 | O=C(NCc1cn2ccsc2n1)Nc1cccc(Cl)c1 | inactive | 
87 | CC(=O)N1CCC2(CCCN(Cc3ccccc3)C2)CC1 |  | -1.06% [at 11.4 µM]
88 | Cc1cccc(-n2ncc3c(N4CCc5ccccc54)ncnc32)c1 | inactive | 

Row | SMILES | Potency | activity change, negative = inhibition
89 | O=C(Nc1ccc(Cl)cn1)Nc1cccs1 | inactive | 
90 | COCCCNC(=O)CSc1nc2ccc(N3CCOCC3)cc2c(=O)n1CCc1ccccc1 | inactive | 
91 | CN1CCc2[nH]nc(-c3n[nH]c4c3CN(C)CC4)c2C1 |  | 2.79% [at 11.4 µM]
92 | CCn1c(SCC(=O)Nc2nc3ccc(OC)cc3s2)nnc1-c1ccoc1C | inactive | 
93 | COc1ccc(C(=O)Cn2nnc(-c3ccc(N4CCOCC4)cc3)n2)cc1OC | 10 µM (active) | 
94 | Cc1ccnc(N2CCCC(C(=O)Nc3cc(F)ccc3C)C2)n1 (stereo unspecified) | inactive | 
95 | Fc1cc(F)c2nc(N3CCOCC3)sc2c1 | inactive | 
96 | Cc1c(S(=O)(=O)O)ccc(N=Nc2c(O)c(C(=O)O)cc3ccccc23)c1Cl |  | -2.84% [at 11.4 µM]
97 | Cc1nc(-c2ccc(NC(=O)c3cccs3)cc2)cs1 | 1.26 µM (active) | 
98 | CCn1c(=N)n(CC(=O)c2cccc(OC)c2)c2ccccc21 | inactive | 
99 | CC1CCCN(c2ccc(C(=O)NCCc3ccccc3)cn2)C1 (stereo unspecified) | 15.8 µM (active) | 
100 | Cc1nc2ccccc2c(=O)n1CCCn1ccnc1 | inactive | 
101 | COc1cccc(-c2nc3n(n2)C(c2ccccc2Cl)C(C(N)=O)=C(C)N3)c1 (stereo unspecified) | inactive | 
102 | COc1ccc2[nH]c3cc4c(=O)c5cc(OC)ccc5[nH]c4cc3c(=O)c2c1 |  | -0.432% [at 11.4 µM]
103 | COc1ccc(OC)c(N=Cc2c(O)[nH]c3ccccc23)c1 | inactive | 
104 | N#CC1=C(N)C(C#N)(C#N)[C@H](c2ccsc2)[C@H]2COCC=C12 | inactive | 
105 | COc1ccc(OC)c(C(=O)CSc2nnc(-c3cccs3)o2)c1 | inactive | 
106 | CCN(CC)C(=O)CSc1nnc(-c2cccc(OC)c2)o1 | inactive | 
